Screening data as filed in PubChem BioAssay.
Luciferase inh: inhibitors of firefly luciferase; purified firefly luciferase, luminescence, 8 min; Potency, µM (highest dose often 57.1 µM), most hits filed as inhibitors; 72,000 compounds, 2.2% hits; AID 411; also: nearly all actives have a fitted effect of over 40% in size
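Substrate buffer containing 10 uM ATP (pH 7.2 imidazole, Mg2+, KCl, detergent, BSA) is dispensed, compound pinned in, then luciferase/luciferin detector mix added. After 8 min at ambient temperature, light output is measured.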
p53ts 32C tox: kills p53ts cells at the permissive temperature; Potency, µM (titrated, usually from 46.1 µM), most hits filed as cytotoxic; 130,000 compounds, 0.93% hits; H1299-p53A138V at 32C, ATP luminescence viability, 24 h; AID 924; also: nearly all actives have a fitted effect of over 55% in size
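Cells: H1299 p53ts (A138V), 600/well, pre-incubated 16–30 h at 37C. Cpd up to 46 uM, 24 h, 32C. Readout: ATPlite luminescence, 20 min RT. Normalization: DMSO vs tamoxifen 100 uM. AC50 by Hill equation.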
Imprint erasure: genomic imprint erasure induction | mouse ES Peg3-LacZ reporter, beta-gal luminescence, 40 h | Potency, µM (titrated, usually from 60.7 µM), most hits filed as activators | 110,000 compounds, 0.02% hits | AID 1948
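Readout: BetaGlo luminescence (5 min, room temp) for LacZ from the normally silent maternal Peg3 allele in female Peg3LacZ-Neo ES cells. Cells 300/well, 40 h, 37C, 5% CO2. Data normalized per plate to negative controls.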
p53ts 39C kill: kills p53ts cells at the nonpermissive temperature; H1299-p53A138V viability at 39C, ATP luminescence, 24 h; Potency, µM (top dose mostly 46.1 µM), hits mostly cytotoxic; 130,000 compounds, 1.5% hits; AID 902; also: nearly all actives have a fitted effect of over 55% in size
Tau filament bind: tau filament binding; P10636; AID 596; recombinant tau filaments, thioflavin S fluorescence, 15 h; filaments grown with octadecylsulfate alongside compound; Potency, µM (doses to about 57.1 µM); 71,000 compounds, 2% hits;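 also: actives lower thioflavin S fluorescence by blocking filaments or displacing dye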
Target sequence (P10636 whole entry, looked up): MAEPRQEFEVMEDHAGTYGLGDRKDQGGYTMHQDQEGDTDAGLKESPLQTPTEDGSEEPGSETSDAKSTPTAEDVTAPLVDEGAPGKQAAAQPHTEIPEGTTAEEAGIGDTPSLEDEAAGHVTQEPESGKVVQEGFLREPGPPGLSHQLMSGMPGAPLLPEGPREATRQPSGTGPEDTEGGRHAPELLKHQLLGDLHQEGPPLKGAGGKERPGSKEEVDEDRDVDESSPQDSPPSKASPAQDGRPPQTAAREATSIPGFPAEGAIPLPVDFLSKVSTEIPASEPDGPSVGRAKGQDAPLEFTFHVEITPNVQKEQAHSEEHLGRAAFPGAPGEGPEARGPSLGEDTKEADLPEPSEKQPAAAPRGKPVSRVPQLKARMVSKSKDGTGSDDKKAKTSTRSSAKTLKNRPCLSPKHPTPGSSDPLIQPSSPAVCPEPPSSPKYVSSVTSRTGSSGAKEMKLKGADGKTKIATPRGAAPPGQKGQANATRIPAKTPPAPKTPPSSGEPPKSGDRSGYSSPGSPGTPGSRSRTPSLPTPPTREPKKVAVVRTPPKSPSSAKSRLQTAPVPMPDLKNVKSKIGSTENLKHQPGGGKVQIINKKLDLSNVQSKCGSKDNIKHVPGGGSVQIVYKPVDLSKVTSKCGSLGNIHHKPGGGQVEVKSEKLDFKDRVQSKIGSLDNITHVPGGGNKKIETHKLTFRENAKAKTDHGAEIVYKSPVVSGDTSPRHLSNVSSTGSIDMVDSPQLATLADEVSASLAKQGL
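Tau 2 uM in ThS buffer dispensed; compound added; 60 uM ODS added (finals 1 uM tau, 30 uM ODS); 15 h 37 C; fluor ex450/em510.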
A number is an active result; n = inactive; u = inconclusive; x = not tested or not shown; ! = a repeat was not active; [ ] = another dose, or the depositor's remark. Only some compounds are listed: those with a hit (about 3.4% of all), similar ones and a draw of the others. Calls follow the shape of the dose curve; as a rule, active = well fitted curve in the direction sought with a large enough effect; inconclusive = small, poorly fitted or top-dose-only effect, or another doubt; inactive = no such curve, though single readings can be large; an effect the other way counts as inactive or inconclusive.

SMILES | Luciferase inh | p53ts 32C tox | Imprint erasure | p53ts 39C kill | Tau filament bind
CCOc1ccc2nc(NS(=O)(=O)c3ccc4c(c3)n(C)c(=O)n4C)sc2c1 | n | n | n | n | n
CN(C)c1ccc(CNC(=O)C2CCN(Cc3cc4ccccc4n3Cc3ccccc3)CC2)cc1 | x | n | n[10.9 µM] | n | x
Oc1ccccc1NCC(O)Cn1ccc2ccccc21 (configuration not stated) | n | u | n | u | 13µM
Cc1ccc(C)c(Nc2nn3c(=O)c4ccc(C(=O)NCc5ccccc5)cc4nc3s2)c1 | x | u | n[10.9 µM] | 13µM | x
COc1ccc(N2CSC3=C(C#N)C(c4cc(OC)c(OC)cc4OC)CC(=O)N3C2)c(OC)c1 (configuration not stated) | n | n | n | n | u
CCCC(c1nnnn1Cc1ccc(F)cc1)N1CCN(C2CCCCC2)CC1 (configuration not stated) | n | u | n | 20µM | n
C=CCSC1=N/C(=C\C=C\c2ccco2)C(=O)S1 | n | n | n | n | 10µM
CCOc1ccc2nc(N3CCN(C(=O)c4ccc(S(=O)(=O)CC)cc4)CC3)sc2c1 | x | n | n[10.9 µM] | n | x
COC(=O)c1cc(-c2ccc3c(c2)OCO3)nc2ccccc12 | n | n | n | u | n
COc1nc(-c2ccc(C)cc2)ccc1-c1noc(-c2ccco2)n1 | n | n | n | n | n
Cc1ccccc1-c1ncnn1-c1sc2c(c1C#N)CCCCC2 | x | u | n[10.9 µM] | 12.6µM | x
COc1cccc(N2CC(NC(=O)COc3ccccc3F)CC2=O)c1 (configuration not stated) | x | n | n[10.9 µM] | n | x
O=C1c2ccccc2-c2nc3ncnn3c(-c3ccccc3Cl)c21 | n | n | n | n | 12.6µM
Cc1ccccc1NC(=O)c1nc(-c2ccncc2)no1 | x | n | n[10.9 µM] | n | x
COc1ccc(Cn2c(C)nc3c(c2=O)c2nc4ccccc4nc2n3Cc2ccco2)cc1 | n | n | n | n | 2.51µM
CCCCN(C)c1ncnc2c1cnn2-c1cccc(Cl)c1 | x | u | n[10.9 µM] | 15.8µM | x
Cc1ccc(/C=C/c2nc3ccccc3n2S(=O)(=O)c2ccc(Br)cc2)cc1 | x | 5.01µM | n[10.9 µM] | 6.31µM | x
CCCCCc1ccc(-c2ccc(/C=C/C(N)=O)cc2)nc1 | x | x | x | n | x
CO/N=C\[C@@H](NS(=O)(=O)c1ccc(C)cc1)[C@H](C)/C=C\CC(=O)OC | n[11.4 µM] | n[9.22 µM] | x | n[9.22 µM] | x
CCOC(=O)c1cnc(-c2ccccc2)nc1N | 20µM | u | n | u | n
COc1cc2c(C=O)c3c4c(cc(OC)c(OC)c4c2cc1OC)CCN3C | x | u | n | 15.8µM | x
Cn1ccnc1SCc1cn2cc(Br)ccc2n1 | 15.8µM | u | n | u | n
COc1ccccc1C(=O)Nc1ccc2c(c1)nc1n2CCSC1 | 5.01µM | 3.98µM | n | 3.16µM | n
O=C1c2ccccc2C(=O)C1(c1ccccc1)N1CCN(c2cccc(Cl)c2)CC1 | x | n | n[10.9 µM] | n | x
CC(=O)Nc1ccc(OC[C@@H](O)CNC(C)C)cc1 | n | n | n | n | 39.8µM!
SMILES | Luciferase inh | p53ts 32C tox | Imprint erasure | p53ts 39C kill | Tau filament bind
CC1CCN(c2ccc(-c3nc(C(C)C)no3)cc2[N+](=O)[O-])CC1 | x | n | n[10.9 µM] | n | x
COCCn1c(COc2ccc(C)cc2)nc2ccccc21 | 12.6µM | u | n | u | n
COc1cc(C(CC(=O)Nc2cccc(C(C)=O)c2)N2Cc3ccccc3C2=O)cc(OC)c1OC (configuration not stated) | x | n | n[10.9 µM] | n | x
CC(C)C(=O)Nc1ccccc1OCc1cc(=O)n2ccccc2n1 | x | n | n[10.9 µM] | n | x
Cc1ccc(N=Nc2ccc(N)cc2C)c(S(N)(=O)=O)c1 | n[11.4 µM] | n[9.22 µM] | n[10.9 µM] | n[9.22 µM] | 3.98µM
Cc1cc(NC(=O)NC(=O)c2ccc(F)cc2F)n[nH]1 | 16µM | u | n | u | n
COCc1cc(C)nc2sc3c(=O)n(-c4ccccc4C(F)(F)F)nnc3c12 | x | n | n[10.9 µM] | n | x
Oc1c(Br)cc(Br)c2cccnc12 | x | u | n | 7.9µM | x
CC(=O)Nc1ccc(-c2nc3c(C)cccc3[nH]2)cc1 | 3.16µM | u | n | u | n
CCOc1ccc(NC(=O)N2CC=C(c3c[nH]c4ccccc34)CC2)cc1 | x | n | n[10.9 µM] | n | x
Cc1cc(C)n2c(SC/C(O)=C(\C#N)c3nc4ccccc4[nH]3)nnc2n1 | n | n | n | n | 10µM
Cc1ccc(-c2csc(-c3nc(-c4ccc(Br)s4)cs3)n2)cc1 | x | n | n[10.9 µM] | n | x
Cc1cc(N2CCN(C)CC2)nc2ccc(NC(=O)Nc3ccccc3)cc12 | x | u | n[10.9 µM] | u | x
O=C(N/N=C\c1ccc2c(c1)CCC2)c1ccccc1O | 3.2µM | u | n[10.9 µM] | n[9.22 µM] | n[11.4 µM]
CCOc1ccccc1NC(=O)c1nc(S(=O)(=O)Cc2cccc(C)c2)ncc1Cl | x | 15.8µM | n[10.9 µM] | 3.16µM | x
CCC(=O)Nc1cccc(-c2nnc(SCC(=O)c3ccccc3)n2C)c1 | 15.8µM | n | n | n | n
Fc1ccc(-c2nnc(-c3ccc(Cl)cc3)o2)cc1 | n | u | n | u | n
O=C(CCS(=O)(=O)c1nc(-c2cccs2)cc(C(F)(F)F)n1)Nc1cc(Br)ccc1O | x | u | n[10.9 µM] | 7.94µM | x
O=C(Cn1c(=O)n(Cc2ccccc2)c(=O)c2oc3ccccc3c21)Nc1ccc(Cl)cc1 | x | n | n[10.9 µM] | n | x
O=C(Nc1cccc(C(F)(F)F)c1)c1cc(-c2ccc(Cl)cc2)on1 | x | n | n[10.9 µM] | n | x
O=C(Nc1nsc(-c2ccccc2)n1)c1cccs1 | 5.01µM | 3.98µM | n | 5.01µM | n
CCCc1nc2sc3ccccc3c(=O)c2c(=O)n1Cc1ccco1 | n | n | n | n | 16µM
COc1ccc(C2C3=C(CC(C)(C)CC3=O)Oc3ncn(CC(C)C)c(=N)c32)cc1 (configuration not stated) | n | n | n | n | 4µM
CCCCN(CC)C(=O)Nc1ccc2c(c1)N(C)C(=O)c1ccccc1S2 | x | n | n[10.9 µM] | 25µM | x
O=c1cc(-c2ccccc2)[nH]n1-c1nc2ccccc2s1 | n | u | n | u | u
SMILES | Luciferase inh | p53ts 32C tox | Imprint erasure | p53ts 39C kill | Tau filament bind
Cc1ccc(NC(=O)Nc2ccc3nc(N4CCN(C)CC4)cc(C)c3c2)cc1C | x | u | n[10.9 µM] | 13µM | x
Cc1cccc(NC(=O)Cn2c(=O)nc(-c3ccccc3)c3ccccc32)c1C | x | n | n[10.9 µM] | n | x
CCc1nnc2n1N(C(C)=O)C(c1ccc(C(C)(C)C)cc1)=C(C(C)=O)S2 | x | n | n[10.9 µM] | 12.6µM | x
CCOc1ccccc1NC(=O)c1c(NC(=O)c2cccc(C)c2)sc2c1CCCC2 | x | n | n[10.9 µM] | n | x
O=C(Nc1nnc(Cc2ccccc2)s1)c1cccs1 | n | n | n | n | n
CC(C)(C)OC(=O)N1CCC(c2c(C(=O)NCCN3CCOCC3)cnn2-c2ccccc2)CC1 | x | n | n[10.9 µM] | n | x
Nc1ncnc2nc(-c3ccc(C[P+](c4ccccc4)(c4ccccc4)c4ccccc4)cc3)[nH]c12 | n[11.4 µM] | n[9.22 µM] | n[10.9 µM] | n[9.22 µM] | n[11.4 µM]
COc1cccc2c1C(=O)c1c(O)c3c(c(O)c1C2=O)C[C@@](O)(C(=O)CO)C[C@@H]3O[C@@H]1C[C@H](N)[C@H](O)[C@H](C)O1 | x | x | n | x | x
Cc1ccc(C(CC(=O)c2ccco2)SCCO)cc1 (configuration not stated) | 25.1µM | n | n | n | n
C=CCSC1=N/C(=C\c2ccc3c(c2)OCO3)C(=O)S1 | n | n | n | n | n
Cc1ccccc1Nc1nn2c(=O)c3ccc(C(=O)NCc4cccs4)cc3nc2s1 | x | n | n[10.9 µM] | n | x
CC(=O)O[C@@H]1[C@H]([N+]2(C)CCCCC2)C[C@@H]2[C@@H]3CC[C@@H]4C[C@@H](OC(C)=O)[C@H]([N+]5(C)CCCCC5)C[C@@]4(C)[C@H]3CC[C@]21C | n | n | x | n | n
Oc1ccccc1C1=Nc2nc3ccccc3n2C(c2ccccc2)C1 (configuration not stated) | u | u | n | n | 7.94µM
